# Assay results from PubChem BioAssay (NCI).
# The panel holds about 79,000 compounds, 15% with a hit somewhere; the sample as a whole holds those more often. Unmarked numbers belong to inactive results. Activity calls are given as the source filed them. Cut-off read from the data, not from the text of the source: active = growth inhibition above about 70%; inactive = the rest.
# Tests used:
# [1] = NCI Yeast Anticancer Drug Screen. Data for the rad52 strain (AID 147);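 note: 0% = growth of vehicle-treated control cultures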; conditions: S. cerevisiae rad52 mutant growth inhibition, stronger effect = higher value
# Outline: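 Here a repair-compromised yeast strain receives each compound; its growth is then quantified and normalised to vehicle-only controls.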
# [2] = NCI Yeast Anticancer Drug Screen. Data for the wt1 strain (AID 149);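 note: 0% = growth of vehicle-treated wt1 cultures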; conditions: S. cerevisiae wt1 strain (SPY 50644) growth inhibition, stronger effect = higher value
# Outline: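 Readout: yeast growth inhibition, normalised to vehicle controls, in the wt1 strain exposed to test compounds.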
# [3] = NCI Yeast Anticancer Drug Screen. Data for the rad50EPP+ strain (AID 151);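 note: 0% = growth of vehicle-treated control cultures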; conditions: S. cerevisiae rad50 mutant strain, stronger effect = higher value
# Outline: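 Read-out is yeast growth inhibition relative to vehicle; cells used were the rad50EPP+ strain.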
# [4] = NCI Yeast Anticancer Drug Screen. Data for the mgt1 strain (AID 153); conditions: S. cerevisiae mgt1 mutant growth inhibition, stronger effect = higher value
# Outline: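 Measured: inhibition of mgt1 yeast growth by compound, normalized to vehicle-treated cultures.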
# [5] = NCI Yeast Anticancer Drug Screen. Data for the rad50 strain (AID 155);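 note: 0% = growth of vehicle-only cultures of the same strain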; conditions: S. cerevisiae rad50 strain growth inhibition, stronger effect = higher value
# Outline: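 Compounds were tested on a yeast strain with an engineered DNA damage repair alteration; the reported value is growth inhibition normalised to vehicle treatment.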
# [6] = NCI Yeast Anticancer Drug Screen. Data for the mec2-1 strain (AID 157); conditions: S. cerevisiae mec2-1 strain, stronger effect = higher value
# Outline: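 Using mec2-1 yeast: add compound, measure growth, express inhibition versus vehicle-treated cultures.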
# [7] = NCI Yeast Anticancer Drug Screen. Data for the rad14 strain (AID 159);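 note: 0% = growth of vehicle-treated control cultures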; conditions: S. cerevisiae rad14 strain growth inhibition, stronger effect = higher value
# Outline: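 Compound-treated yeast with a defined DNA-repair lesion; growth inhibition normalised to vehicle-treated cultures.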
# [8] = NCI Yeast Anticancer Drug Screen. Data for the sgs1 mgt1 strain (AID 161);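 note: 0% = growth of cultures given vehicle only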; conditions: S. cerevisiae sgs1 mgt1 strain, stronger effect = higher value
# Outline: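 Yeast cells carrying a defined DNA-repair defect were exposed to test compounds. Growth inhibition was measured relative to vehicle-treated controls.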
# [9] = NCI Yeast Anticancer Drug Screen. Data for the CLN2oe strain (AID 163);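 note: 0% = growth of vehicle-only control cultures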; conditions: S. cerevisiae CLN2oe strain, stronger effect = higher value
# Outline: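 Whole-cell yeast growth assay. A strain engineered for altered cell-cycle control received compound, and inhibition relative to vehicle-treated cultures was recorded.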
# [10] = NCI Yeast Anticancer Drug Screen. Data for the cln2 rad14 strain (AID 165);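 note: 0% = growth equal to vehicle treated cultures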; conditions: S. cerevisiae cln2 rad14 strain, stronger effect = higher value
# Outline: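 Yeast strain cln2 rad14, bearing defects in cell cycle control and DNA repair, serves as the test system; values reflect growth inhibition compared with vehicle.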
# [11] = NCI Yeast Anticancer Drug Screen. Data for the bub3 strain (AID 167); conditions: S. cerevisiae bub3 mutant strain, stronger effect = higher value
# Outline: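 Growth of a checkpoint-deficient yeast mutant is measured after compound exposure. Values represent inhibition relative to vehicle.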
# [12] = NCI Yeast Anticancer Drug Screen. Data for the wt2 strain (AID 169);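 note: 0% = growth of vehicle-treated yeast cultures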; conditions: S. cerevisiae wt2 strain growth inhibition, stronger effect = higher value
# Outline: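 Treated yeast vs. vehicle-treated yeast: growth inhibition determined.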
# [13] = NCI Yeast Anticancer Drug Screen. Data for the mlh1 strain (AID 171);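 note: 0% = growth of vehicle-treated control cultures of the same strain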; conditions: S. cerevisiae mlh1 strain growth inhibition, stronger effect = higher value
# Outline: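 A yeast strain with a defined genetic lesion serves as the test organism. Cultures receive compound or vehicle, and growth is measured.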
# [14] = NCI Yeast Anticancer Drug Screen. Data for the sgs1 strain (AID 173);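 note: 0% = growth of vehicle-only control cultures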; conditions: S. cerevisiae sgs1 mutant, stronger effect = higher value
# Outline: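 A genetically defined yeast mutant is incubated with the test compound, and its growth is compared to that of the same strain given vehicle.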
# [15] = NCI Yeast Anticancer Drug Screen. Data for the mlh1 rad18 strain (AID 175); conditions: S. cerevisiae mlh1 rad18 strain growth inhibition, stronger effect = higher value
# Outline: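 Steps: expose repair-defective yeast to compound; measure growth; express inhibition against vehicle-treated controls.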
# [16] = NCI Yeast Anticancer Drug Screen. Data for the rad18 strain (AID 177); conditions: S. cerevisiae rad18 mutant growth inhibition, stronger effect = higher value
# Outline: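 Measured value is growth inhibition of a yeast strain bearing a DNA repair alteration, referenced to vehicle-treated cells.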
# [17] = at 5.0 µM (retest, dose inferred, filed as 0.5)
# [18] = at 50.0 µM (retest, dose inferred, filed as 5.0)
structure (smiles),measurement,setting,value
CCOC(=O)c1cc([N+](=O)[O-])c(Sc2ncnc3nc[nH]c23)c([N+](=O)[O-])c1,growth inhibition,[1]; at 1.2 µM,0%
same,growth inhibition,[1]; at 3.7 µM,0%
same,growth inhibition,[1]; at 11.0 µM,34%
same,growth inhibition,[1]; at 33.0 µM,79% (active)
same,growth inhibition,[1]; at 100.0 µM,90% (active)
same,growth inhibition,[2]; at 1.2 µM,-22%
same,growth inhibition,[2]; at 3.7 µM,-26%
same,growth inhibition,[2]; at 11.0 µM,-6%
same,growth inhibition,[2]; at 33.0 µM,62%
same,growth inhibition,[2]; at 100.0 µM,92% (active)
same,growth inhibition,[3]; at 1.2 µM,-8%
same,growth inhibition,[3]; at 3.7 µM,-8%
same,growth inhibition,[3]; at 11.0 µM,-5%
same,growth inhibition,[3]; at 33.0 µM,6%
same,growth inhibition,[3]; at 100.0 µM,22%
same,growth inhibition,[4]; at 1.2 µM,-20%
same,growth inhibition,[4]; at 3.7 µM,-29%
same,growth inhibition,[4]; at 11.0 µM,16%
same,growth inhibition,[4]; at 33.0 µM,81% (active)
same,growth inhibition,[4]; at 100.0 µM,89% (active)
same,growth inhibition,[5]; at 1.2 µM,-40%
same,growth inhibition,[5]; at 3.7 µM,-18%
same,growth inhibition,[5]; [17],31%
same,growth inhibition,[5]; at 11.0 µM,11%
same,growth inhibition,[5]; at 33.0 µM,75% (active)
same,growth inhibition,[5]; [18],63%
same,growth inhibition,[5]; at 50.0 µM,17.4%
same,growth inhibition,[5]; at 100.0 µM,89% (active)
same,growth inhibition,[6]; at 1.2 µM,-22%
same,growth inhibition,[6]; at 3.7 µM,-13%
same,growth inhibition,[6]; [17],29%
same,growth inhibition,[6]; at 11.0 µM,38%
same,growth inhibition,[6]; at 33.0 µM,89% (active)
same,growth inhibition,[6]; [18],75% (active)
same,growth inhibition,[6]; at 50.0 µM,58%
same,growth inhibition,[6]; at 100.0 µM,91% (active)
same,growth inhibition,[7]; at 1.2 µM,-34%
same,growth inhibition,[7]; at 3.7 µM,-23%
same,growth inhibition,[7]; at 11.0 µM,-3%
same,growth inhibition,[7]; at 33.0 µM,72% (active)
same,growth inhibition,[7]; at 100.0 µM,87% (active)
same,growth inhibition,[8]; [17],6%
same,growth inhibition,[8]; [18],-13%
same,growth inhibition,[8]; at 50.0 µM,56%
same,growth inhibition,[9]; at 1.2 µM,-18%
same,growth inhibition,[9]; at 3.7 µM,-2%
same,growth inhibition,[9]; at 11.0 µM,29%
same,growth inhibition,[9]; at 33.0 µM,49%
same,growth inhibition,[9]; at 100.0 µM,83% (active)
same,growth inhibition,[10]; [17],-5%
same,growth inhibition,[10]; [18],-64%
same,growth inhibition,[10]; at 50.0 µM,60.3%
same,growth inhibition,[11]; at 1.2 µM,-19%
same,growth inhibition,[11]; at 3.7 µM,-7%
same,growth inhibition,[11]; [17],7%
same,growth inhibition,[11]; at 11.0 µM,43%
same,growth inhibition,[11]; at 33.0 µM,88% (active)
same,growth inhibition,[11]; [18],34%
same,growth inhibition,[11]; at 50.0 µM,33.1%
same,growth inhibition,[11]; at 100.0 µM,88% (active)
same,growth inhibition,[12]; at 1.2 µM,-31%
same,growth inhibition,[12]; at 3.7 µM,-25%
same,growth inhibition,[12]; at 11.0 µM,2%
same,growth inhibition,[12]; at 33.0 µM,46%
same,growth inhibition,[12]; at 100.0 µM,85% (active)
same,growth inhibition,[13]; at 1.2 µM,-28%
same,growth inhibition,[13]; at 3.7 µM,-23%
same,growth inhibition,[13]; at 11.0 µM,50%
same,growth inhibition,[13]; at 33.0 µM,90% (active)
same,growth inhibition,[13]; at 100.0 µM,90% (active)
same,growth inhibition,[14]; at 1.2 µM,13%
same,growth inhibition,[14]; at 3.7 µM,13%
same,growth inhibition,[14]; at 11.0 µM,41%
same,growth inhibition,[14]; at 33.0 µM,71% (active)
same,growth inhibition,[14]; at 100.0 µM,87% (active)
same,growth inhibition,[15]; [17],55%
same,growth inhibition,[15]; [18],89% (active)
same,growth inhibition,[15]; at 50.0 µM,86.2% (active)
same,growth inhibition,[16]; at 1.2 µM,-17%
same,growth inhibition,[16]; at 3.7 µM,9%
same,growth inhibition,[16]; at 11.0 µM,55%
same,growth inhibition,[16]; at 33.0 µM,82% (active)
same,growth inhibition,[16]; at 100.0 µM,84% (active)
O=C(O)Cc1cc(F)ccc1C(=O)O,growth inhibition,[1]; at 1.2 µM,3%
same,growth inhibition,[1]; at 3.7 µM,4%
same,growth inhibition,[1]; at 11.0 µM,7%
same,growth inhibition,[1]; at 33.0 µM,12%
same,growth inhibition,[1]; at 100.0 µM,28%
same,growth inhibition,[2]; at 1.2 µM,3%
same,growth inhibition,[2]; at 3.7 µM,7%
same,growth inhibition,[2]; at 11.0 µM,13%
same,growth inhibition,[2]; at 33.0 µM,16%
same,growth inhibition,[2]; at 100.0 µM,25%
same,growth inhibition,[3]; at 1.2 µM,-2%
same,growth inhibition,[3]; at 3.7 µM,-6%
same,growth inhibition,[3]; at 11.0 µM,-13%
same,growth inhibition,[3]; at 33.0 µM,-26%
same,growth inhibition,[3]; at 100.0 µM,-15%
same,growth inhibition,[4]; at 1.2 µM,-1%
same,growth inhibition,[4]; at 3.7 µM,3%
same,growth inhibition,[4]; at 11.0 µM,9%
same,growth inhibition,[4]; at 33.0 µM,28%
same,growth inhibition,[4]; at 100.0 µM,48%
same,growth inhibition,[5]; at 1.2 µM,3%
same,growth inhibition,[5]; at 3.7 µM,3%
same,growth inhibition,[5]; [17],-2%
same,growth inhibition,[5]; at 11.0 µM,6%
same,growth inhibition,[5]; at 33.0 µM,12%
same,growth inhibition,[5]; [18],45%
same,growth inhibition,[5]; at 50.0 µM,5.3%
same,growth inhibition,[5]; at 100.0 µM,29%
same,growth inhibition,[6]; at 1.2 µM,-1%
same,growth inhibition,[6]; at 3.7 µM,0%
same,growth inhibition,[6]; [17],1%
same,growth inhibition,[6]; at 11.0 µM,3%
same,growth inhibition,[6]; at 33.0 µM,11%
same,growth inhibition,[6]; [18],2%
same,growth inhibition,[6]; at 50.0 µM,29.9%
same,growth inhibition,[6]; at 100.0 µM,30%
same,growth inhibition,[7]; at 1.2 µM,0%
same,growth inhibition,[7]; at 3.7 µM,-2%
same,growth inhibition,[7]; at 11.0 µM,4%
same,growth inhibition,[7]; at 33.0 µM,14%
same,growth inhibition,[7]; at 100.0 µM,51%
same,growth inhibition,[8]; [17],-8%
same,growth inhibition,[8]; [18],65%
same,growth inhibition,[8]; at 50.0 µM,21.2%
same,growth inhibition,[9]; at 1.2 µM,1%
same,growth inhibition,[9]; at 3.7 µM,4%
same,growth inhibition,[9]; at 11.0 µM,12%
same,growth inhibition,[9]; at 33.0 µM,7%
same,growth inhibition,[9]; at 100.0 µM,12%
same,growth inhibition,[10]; [17],-2%
same,growth inhibition,[10]; [18],5%
same,growth inhibition,[10]; at 50.0 µM,94.5% (active)
same,growth inhibition,[11]; at 1.2 µM,-1%
same,growth inhibition,[11]; at 3.7 µM,-2%
same,growth inhibition,[11]; [17],8%
same,growth inhibition,[11]; at 11.0 µM,1%
same,growth inhibition,[11]; at 33.0 µM,4%
same,growth inhibition,[11]; [18],66%
same,growth inhibition,[11]; at 50.0 µM,73.5% (active)
same,growth inhibition,[11]; at 100.0 µM,17%
same,growth inhibition,[12]; at 1.2 µM,2%
same,growth inhibition,[12]; at 3.7 µM,6%
same,growth inhibition,[12]; at 11.0 µM,13%
same,growth inhibition,[12]; at 33.0 µM,18%
same,growth inhibition,[12]; at 100.0 µM,42%
same,growth inhibition,[13]; at 1.2 µM,5%
same,growth inhibition,[13]; at 3.7 µM,2%
same,growth inhibition,[13]; at 11.0 µM,7%
same,growth inhibition,[13]; at 33.0 µM,15%
same,growth inhibition,[13]; at 100.0 µM,76% (active)
same,growth inhibition,[14]; at 1.2 µM,2%
same,growth inhibition,[14]; at 3.7 µM,7%
same,growth inhibition,[14]; at 11.0 µM,9%
same,growth inhibition,[14]; at 33.0 µM,21%
same,growth inhibition,[14]; at 100.0 µM,65%
same,growth inhibition,[15]; [17],-5%
same,growth inhibition,[15]; [18],75% (active)
same,growth inhibition,[15]; at 50.0 µM,38.3%
same,growth inhibition,[16]; at 1.2 µM,3%
same,growth inhibition,[16]; at 3.7 µM,1%
same,growth inhibition,[16]; at 11.0 µM,0%
same,growth inhibition,[16]; at 33.0 µM,12%
same,growth inhibition,[16]; at 100.0 µM,42%
